Screening results deposited in PubChem by National Center for Advancing Translational Sciences (NCATS).
In the library only some 2.4% were active in any assay of this set; here they are far more common.
D2 PAM-1: positive allosteric modulators of human D2 dopamine receptor. DiscoveRx D2 beta-arrestin cells, luminescence, 90 min; 100% = 57 uM dopamine signal. potentiation, % (test concentration not listed). 0.23% of 360,000 active. AID 624464; in the data active means potentiation above about 50%
Target sequence (P14416 whole entry, looked up): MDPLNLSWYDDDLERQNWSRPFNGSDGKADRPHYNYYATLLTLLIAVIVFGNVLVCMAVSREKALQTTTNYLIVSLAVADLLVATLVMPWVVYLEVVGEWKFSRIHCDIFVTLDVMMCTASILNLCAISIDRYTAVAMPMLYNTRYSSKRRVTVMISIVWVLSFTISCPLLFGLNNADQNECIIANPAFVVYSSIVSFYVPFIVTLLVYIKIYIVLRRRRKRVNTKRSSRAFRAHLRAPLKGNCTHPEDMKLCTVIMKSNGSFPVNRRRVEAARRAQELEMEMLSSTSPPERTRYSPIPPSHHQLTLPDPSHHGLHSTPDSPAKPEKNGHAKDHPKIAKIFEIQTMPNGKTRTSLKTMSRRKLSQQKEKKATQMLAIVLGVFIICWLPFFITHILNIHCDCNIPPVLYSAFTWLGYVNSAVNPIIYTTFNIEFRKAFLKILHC
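PathHunter beta-arrestin assay in DiscoveRx D2 cells. Compounds were added with an EC20 of dopamine (50 nM final) for 90 min at 37 deg C. Luminescence was read 1 h after detection reagent, with 57 uM dopamine as the EC100 control.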
D2 ag-1: agonists of human D2 dopamine receptor; HEK293 T-REx D2 cells, calcium flux agonist mode; activation, % at 2 µM; 0.53% of 340,000 active; AID 485358;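 active means activation over 3 SD above normal in the single-dose calcium agonist read, cut at about 30% in these data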; further: 0% is about no effect
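Agonism scored from kinetic calcium signal (1 read/sec, 180 s) following compound pin transfer, after a 10 s baseline. Cells: HEK293 Trex line expressing inducible D2 receptor coupled to calcium, dye-loaded after overnight culture at 30 C.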
D2 antagonist: antagonists of human D2 dopamine receptor; P14416; HEK293 TREx D2 cells, calcium flux, dopamine EC80; inhibition, % at 10 µM; 2% of 340,000 active; in the data active means inhibition above about 30%; inactive means below that, where a call was filed; further: 0% is about no effect
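Read-out: kinetic calcium fluorescence (1 cycle/s) in inducible HEK293 T-REx D2 cells after an EC80 dopamine addition that followed 180 s compound preincubation. Loss of the dopamine response indicates antagonism.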
D2 ag-2: activates the human D2 dopamine receptor; P14416; DiscoveRx PathHunter D2 beta-arrestin, luminescence, 90 min; 100% = 57 uM dopamine signal; activation, % (concentration not given with the values); 0.084% of 360,000 active; AID 624465; in the data active means activation above about 40%
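Agonist mode: compounds alone added to overnight-plated D2 PathHunter cells for 90 min at 37 C, with 57 uM final dopamine (EC100) defining full response. Beta-arrestin recruitment detected by chemiluminescent reagent, read after 1 h at ambient temperature.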
D2 PAM-2: D2 dopamine receptor (human) potentiation | HEK293 T-REx D2, calcium flux, EC20 dopamine potentiation | potentiation, % at 10 µM | 0.34% of 340,000 active;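 active means potentiation over 3 SD above the plate norm, cut at about 30% in these data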; further: 0% is about no effect
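Using a no-wash calcium dye in inducible, force-coupled HEK293 Trex cells expressing D2, we tracked fluorescence each second for 180 s after compound, then for 180 s after EC20 dopamine to detect augmented signalling.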
* marks the source's active call; other numbers are inactive results.

`CCN(CC)S(=O)(=O)c1cc(NC(=O)CSCc2c(C)noc2C)ccc1C` gave D2 PAM-1 -6 and D2 ag-2 -2.
For CC1CCC/C(=N/Nc2ccc([N+](=O)[O-])cc2[N+](=O)[O-])C1 (stereo not given) the results were D2 PAM-1 74*, D2 ag-1 1, D2 antagonist -7, D2 ag-2 7 and D2 PAM-2 -1.
Screening COc1cccc(-n2cnnn2)c1 returned D2 PAM-1 -14, D2 ag-1 0, D2 antagonist 38*, D2 ag-2 -1 and D2 PAM-2 -11.
O=C1COc2ccc(C(=O)COC(=O)c3ccccc3[N+](=O)[O-])cc2N1 was read as D2 PAM-1 -12, D2 ag-2 2 and D2 PAM-2 0.
Nc1nonc1-c1nc2ccccc2n1Cc1cccc(Cl)c1 was read as D2 ag-1 1 and D2 PAM-2 -5.
`CCCNC(=O)C1(C)CCN(Cc2ccc(C)c3ccccc23)C1` (stereo not given) gave D2 PAM-1 -10 and D2 ag-2 -5.
For O=C(c1cc([N+](=O)[O-])ccc1Cl)N1CCN(Cc2ccc3c(c2)OCO3)CC1 the results were D2 PAM-1 1, D2 ag-1 1, D2 antagonist 44*, D2 ag-2 0 and D2 PAM-2 5.
For COc1ccc(N2C(N)=NC(N)=NC2(C)C)cc1 the results were D2 PAM-1 -4, D2 ag-1 -1, D2 antagonist -13, D2 ag-2 -3 and D2 PAM-2 31*.
Screening CCOC(=O)CNc1ccc2c(c1)OCO2 returned D2 PAM-1 -15, D2 ag-1 -1, D2 antagonist 40* and D2 ag-2 -5.
For Cc1ccc(N2C(S)=C(C#N)C(=O)NC2c2cccs2)cc1 (stereo not given) the results were D2 PAM-1 -9, D2 ag-1 0, D2 antagonist 24, D2 ag-2 -8 and D2 PAM-2 1.
For C[C@@H]1CN([C@@H](C)CO)C(=O)c2cccc(NS(C)(=O)=O)c2O[C@H]1CN(C)CC1CCCCC1 the results were D2 PAM-1 -7 and D2 ag-2 -1.
`O=C(COC(=O)c1n[nH]c2ccccc12)NCCc1ccccc1` gave D2 PAM-1 -6 and D2 ag-2 6.
CC(C(=O)Nc1ccc(C#N)cc1)N1CCN(C(=O)C2CC2)CC1 (stereo not given) was read as D2 PAM-1 -3, D2 ag-1 0, D2 antagonist 0, D2 ag-2 -1 and D2 PAM-2 5.
Screening COC(=O)CN(C)C(=O)c1ccc(OC2CCN(S(=O)(=O)N(C)C)CC2)cc1 returned D2 PAM-1 3, D2 ag-1 1, D2 antagonist -10, D2 ag-2 7 and D2 PAM-2 2.
CC(C)Oc1cccc(C(=O)Nc2ccc(-c3nc4cc(Cl)cc(Cl)c4o3)cc2)c1 was read as D2 ag-1 0 and D2 PAM-2 -8.
`CCC(C)NC(=O)c1ccc(NC(=O)C2=C(C)OCCS2)cc1` (stereo not given) gave D2 PAM-1 -5, D2 ag-1 0, D2 antagonist 44*, D2 ag-2 -4 and D2 PAM-2 -6.
Screening CN(CCOc1ccc(Cl)cc1)C(=O)c1ccc(S(=O)(=O)N2CCOCC2)cc1 returned D2 PAM-1 -1, D2 ag-1 -1, D2 antagonist 6, D2 ag-2 -3 and D2 PAM-2 2.
For COc1cc2[nH]c(-c3ccc(C)cc3)cc(=O)c2cc1OC the results were D2 PAM-1 -31, D2 ag-1 -1, D2 antagonist 84*, D2 ag-2 1 and D2 PAM-2 -20.
Cn1c(SCC(=O)N2CCN(c3ccccc3)CC2)nnc1-c1ccco1 was read as D2 PAM-1 -10, D2 ag-1 1, D2 antagonist 2, D2 ag-2 -3 and D2 PAM-2 -9.
`C=CCNCCCOc1ccc(C(C)(C)c2ccccc2)cc1` gave D2 PAM-1 -33, D2 ag-1 0, D2 antagonist -6, D2 ag-2 -5 and D2 PAM-2 8.
For O=C(CN1C(=O)c2ccc([N+](=O)[O-])cc2C1=O)NCc1ccc(C(=O)O)cc1 the results were D2 PAM-1 51*, D2 ag-1 1, D2 antagonist 4, D2 ag-2 9 and D2 PAM-2 0.
CS(=O)(=O)N(CC(=O)NCc1ccccc1)C1CCCCC1 was read as D2 PAM-1 -3, D2 ag-1 0, D2 antagonist 37*, D2 ag-2 -4 and D2 PAM-2 -8.
Cc1ccc(Cl)cc1N(C)C(=O)c1sc2nc3n(c(=O)c2c1C)CCCC3 was read as D2 ag-1 1 and D2 PAM-2 -7.
For O=[N+]([O-])c1cc([N+](=O)[O-])c2n[nH]c(-c3ccccc3)c2c1 the results were D2 PAM-1 8, D2 ag-1 0, D2 antagonist 0, D2 ag-2 5 and D2 PAM-2 2.
Cc1ccc(C(=O)NCCn2cc(SCC(=O)Nc3cc(C)on3)c3ccccc32)cc1 was read as D2 PAM-1 1, D2 ag-1 -1, D2 antagonist 32*, D2 ag-2 4 and D2 PAM-2 -26.
Screening CCN=c1scc(C)n1/N=C/c1ccc(O)c(O)c1O returned D2 PAM-1 117*, D2 ag-1 32*, D2 antagonist -8, D2 ag-2 49* and D2 PAM-2 0.
CC(=O)N1CCN(c2ccccc2NC(=O)c2ccc3ccccc3c2)CC1 was read as D2 PAM-1 4, D2 ag-1 0, D2 antagonist 46*, D2 ag-2 -1 and D2 PAM-2 4.
`O=C1C(NS(=O)(=O)c2cccs2)=C(N2CCOCC2)C(=O)c2ccccc21` gave D2 PAM-1 -20, D2 ag-1 0, D2 antagonist 38*, D2 ag-2 -6 and D2 PAM-2 3.
Cc1cccc(NC(=O)c2cnc3sc(N4CCCC4)nn3c2=O)c1C was read as D2 PAM-2 -6.
Screening O=C(Nc1cccnc1)c1ccc2snnc2c1 returned D2 PAM-1 -13, D2 ag-1 -1, D2 antagonist 35*, D2 ag-2 2 and D2 PAM-2 6.
For COc1ccc(/C=C2\SC(=S)N(CCC(=O)N3CCCCC3)C2=O)cc1 the results were D2 PAM-1 -24, D2 ag-1 0, D2 antagonist -5, D2 ag-2 -6 and D2 PAM-2 16.
Screening COc1ccc2nc(SCC(C)=O)c(C#N)cc2c1 returned D2 PAM-1 -2, D2 ag-1 14, D2 antagonist -3, D2 ag-2 -1 and D2 PAM-2 7.
